Test results: the supplement of paper PMC3334620
In all, about 33,000 sequences were measured (“E-score (-0.5 to 0.5)”: median about -0.0034, highest 2% from about 0.25 on). The list comes from a sample in which the highest values are over-represented; it also holds similar and randomly drawn sequences.

These sequences were tested against T1, Yap3 (UniProt P38749) (assay: PBM E-score (8-mer binding enrichment) (E-score (-0.5 to 0.5)); higher = stronger / more preferred TF binding). Settings: protein concentration: 100 nM; construct: GST-full length.
T1 sequence: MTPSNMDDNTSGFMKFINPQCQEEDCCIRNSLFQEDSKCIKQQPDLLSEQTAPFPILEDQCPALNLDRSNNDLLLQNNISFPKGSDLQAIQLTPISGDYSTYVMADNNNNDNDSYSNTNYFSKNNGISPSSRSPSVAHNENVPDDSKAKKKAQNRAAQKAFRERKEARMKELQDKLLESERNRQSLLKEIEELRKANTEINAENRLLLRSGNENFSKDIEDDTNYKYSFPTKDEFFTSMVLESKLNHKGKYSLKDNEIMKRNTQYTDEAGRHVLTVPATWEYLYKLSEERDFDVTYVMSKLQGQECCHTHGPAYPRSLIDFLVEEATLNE
Procedure: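 Universal 'all 10-mer' protein binding microarrays (Agilent AMADID 015681) probed with GST-tagged S. cerevisiae TFs (full-length or DBD) made by in vitro transcription/translation (PURExpress), about 100-200 nM. Bound TF was detected with fluorescent anti-GST. Each ungapped 8-mer (which stands for itself and its reverse complement) is scored by the PBM enrichment score (E-score), a modified Wilcoxon-Mann-Whitney statistic from -0.5 to +0.5, computed with the Universal PBM Analysis Suite. Scale: above 0.35 generally sequence-specific binding.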

Row | Sequence | PBM E-score
1 | AAGTGTTA | 0.112
2 | AATAATGT | 0.233
3 | ACTATTAC | 0.149
4 | TAGGTCAA | 0.0932
5 | GCTCCTTA | 0.0472
6 | AATAACAT | 0.164
7 | TCGCAAGA | -0.0427
8 | ACATTGTC | 0.261
9 | ATATATTA | 0.32
10 | GTATGATA | 0.282
11 | CTCGAACC | -0.0728
12 | AAATATTA | 0.349
13 | CATAATGA | 0.118
14 | ATTACGGA | 0.295
15 | GAAAAAAC | 0.255
16 | ATCCGTTA | 0.284
17 | TAGTCTCA | -0.034
18 | CTAAATAC | 0.0333
19 | CATTATCA | 0.161
20 | AATCAGGA | 0.0679
21 | ACCTAATA | 0.274
22 | AAGAAGGG | -0.0033
23 | ATTATTAG | 0.259
24 | CGGTATAA | 0.18
25 | GATTGCGA | 0.108

Row | Sequence | PBM E-score
26 | AATAAAGG | -0.0245
27 | TGCTAGAA | -0.0446
28 | AAACGGTA | 0.301
29 | AACAATAT | 0.329
30 | CGTACAAA | 0.108
31 | CCTCGCAC | -0.133
32 | AACATAAC | 0.269
33 | CAAGAACA | -0.0451
34 | AAGGCTTA | 0.0457
35 | AGGGGCAA | 0.0575
36 | GTTACTAA | 0.339
37 | AATTAATT | 0.211
38 | AGGAAGAT | 0.13
39 | ACCAAAAT | 0.0693
40 | CGATATTC | 0.0953
41 | GATTAGAA | 0.0967
42 | AGAACTGC | -0.131
43 | AACTTTAA | 0.234
44 | AATTTCTG | 0.089
45 | ATTTATAC | 0.302
46 | ATACTAAA | 0.188
47 | CATGACCC | -0.0127
48 | AAAGGTCG | -0.0514
49 | CTATCAAG | 0.067
50 | CGATGGGC | -0.18

Row | Sequence | PBM E-score
51 | AATATGAA | 0.279
52 | ACTTTATG | 0.124
53 | AATAATTG | 0.203
54 | CGTAATGA | 0.241
55 | AGACGTCA | -0.0966
56 | AGTAACCC | -0.00628
57 | CAGTAGCA | -0.0517
58 | GCACATAA | 0.131
59 | GCTTACTA | 0.237
60 | ACTAAATA | 0.29
61 | GCATATGA | 0.214
62 | ACCTGAAG | 0.00792
63 | GCGGTCGA | 0.0757
64 | GACTCTTA | 0.141
65 | ATAATAAC | 0.173
66 | ATTAATCC | 0.0925
67 | CTACCTTC | 0.0321
68 | CTACATAA | -0.0287
69 | AACAGAAA | 0.157
70 | GGAGATAA | 0.107
71 | CCGTGAGA | -0.162
72 | AATTTTTA | 0.252
73 | ACTCTAGA | 0.0228
74 | CTCCAGGC | -0.0968
75 | CTTAGTCC | -0.0515

Row | Sequence | PBM E-score
76 | AAGCGCTT | 0.321
77 | AGTATATA | 0.364
78 | CAATTGGC | 0.179
79 | AAGCGCTA | 0.0946
80 | GGTAATCA | 0.189
81 | CACAACAC | 0.173
82 | ATCCATAA | 0.258
83 | AATGTATG | 0.0768
84 | AAAAACAA | 0.28
85 | CGGAGCAG | -0.191
86 | CGATCGGC | 0.00629
87 | AAGCACTT | -0.0376
88 | GCGCGCGA | 0.121
89 | CCTTACTA | 0.281
90 | ATTAACAA | 0.282
91 | CCATTACA | 0.272
92 | GCATGGGA | -0.197
93 | GGGTAGAC | -0.216
94 | AGACCTGG | -0.0312
95 | CTTGTTAA | 0.022
96 | ACGCACGA | 0.131
97 | ATACAAGG | 0.145
98 | AATCCGGG | -0.242
99 | AGTATATC | 0.0292
100 | TATGATAA | 0.228

Row | Sequence | PBM E-score
101 | TCAAACCA | 0.165
102 | ATAAGAAT | 0.207
103 | CGGGGTAC | -0.251
104 | TAGTGGGA | -0.0516
105 | GGAATTTA | 0.173
106 | CCAGCACG | -0.128
107 | ATGGCACC | -0.14
108 | TATAGAAA | 0.0802
109 | ACCAGAGG | -0.119
110 | GAACTCTC | -0.0889
111 | GCAAATAC | 0.0311
112 | ACATACCC | 0.0479
113 | GTTTCATA | 0.0741
114 | AGACTATC | 0.0563
115 | ATAACCTG | -0.0425
116 | AATAAATT | 0.186
117 | GCCAGGCA | -0.12
118 | CCTATAAC | -0.0793
119 | ATTTGTAA | 0.373
120 | CATATTTC | 0.0493
121 | AATTATTG | 0.195
122 | AAATATGC | 0.00442
123 | CTCATTAA | 0.0548
124 | CCTTACTC | 0.183
125 | GATTTTAC | 0.161

Row | Sequence | PBM E-score
126 | CACCCGAA | 0.0804
127 | GCATAAAA | 0.147
128 | TAAACTAA | 0.282
129 | AATAATTC | 0.263
130 | GAACCAAC | 0.00249
131 | CAATATAC | 0.112
132 | ATACTACA | 0.28
133 | GGGAAAAC | 0.0844
134 | AATATCTG | 0.084
135 | CTAGTAAA | 0.0933
136 | CTAATTGA | 0.0727
137 | ATATCAAT | 0.268
138 | ATACGTAA | 0.266
139 | AACAAAAG | 0.164
140 | AAGCCTTC | -0.0737
141 | AGTAGTGG | 0.0946
142 | AAGGATTC | -0.129
143 | AATGCTCT | -0.0877
144 | AAGTATGA | 0.0367
145 | CCTGTAAA | -0.0789
146 | ACCAGACC | -0.206
147 | GGCGCTGA | -0.124
148 | GCTGTGCA | -0.205
149 | ACTAGTTG | -0.0214
150 | GCGTCCCA | -0.121

Row | Sequence | PBM E-score
151 | ACTAAGAA | 0.205
152 | ACATTCTG | -0.0885
153 | AAGAGAGC | -0.218
154 | AGTAATGA | 0.208
155 | GACAACAC | 0.00619
156 | ACTTATAC | 0.174
157 | CGGCCCAG | -0.332
158 | ATTACCAC | 0.136
159 | TGATATAA | 0.108
160 | GCGCGCGC | 0.29
161 | GAGGCACA | -0.0567
162 | GCTTATTA | 0.232
163 | AGGCAGAA | -0.0515
164 | CATAATAA | 0.105
165 | ATTATTGG | 0.0681
166 | AATTTGCG | 0.0563
167 | TGTAATAA | 0.242
168 | TTACTAAA | 0.401
169 | CAATGAAA | 0.077
170 | TTATAAAA | 0.256
171 | AGTGCATC | -0.0272
172 | CGCGATTA | 0.27
